# Inconclusive results are not listed. Where a call stands in place of a potency, no number is given. Activity calls are given as the source filed them. Unless noted, calls follow the shape of the dose curve; as a rule, active = well fitted curve in the direction sought with a large enough effect; inconclusive = small, poorly fitted or top-dose-only effect, or another doubt; inactive = no such curve, though single readings can be large; an effect the other way counts as inactive or inconclusive.
# Columns and labels:
# [1] = Quantitative high throughput screen for delayed death inhibitors of the malarial parasite plastid, 96 hour incubation (AID 488745); also: nearly all actives have a fitted effect of over 70% in size; also: potency is read from the fitted curve at half-maximal effect
# Procedure, shortened: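 P. falciparum carrying an integrated firefly luciferase reporter, grown in erythrocytes (2% hematocrit, 0.1% parasitemia final) in RPMI 1640/0.5% Albumax, was exposed to compound for 96 h (two generations) at 37 C, 5% CO2. Luminescence decrease indicated growth inhibition.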
# [2] = Quantitative high throughput screen for delayed death inhibitors of the malarial parasite plastid, 48 hour incubation (AID 488752); also: nearly all actives have a fitted effect of over 65% in size; also: potency is read from the fitted curve at half-maximal effect
# Procedure, shortened: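 Erythrocytes infected with P. falciparum carrying an integrated firefly luciferase reporter (2% hematocrit, 0.1% parasitemia final) were exposed to compounds in RPMI 1640/0.5% Albumax for 48 h at 37 C, 5% CO2. Growth inhibition was scored as reduced luminescence.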
# [3] = molecular target: Thioredoxin reductase 1, cytoplasmic (Rattus norvegicus) (UniProt O89049); assay: qHTS Assay for Substrates of Mammalian Selenoprotein Thioredoxin Reductase 1 (TrxR1) (AID 488772);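 also: NADPH fluorescence in the first read after selenite addition and not the 8 min delta; series mostly up to about 57 µM; a drop in NADPH fluorescence below the no-compound background marks a TrxR1 substrate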
# Procedure, shortened: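 Quantitative HTS in Tris-HCl buffer at pH 7.5 with EDTA and Tween-20, using rat TrxR1, 400 uM NADPH and 400 uM selenite (final). A fall in initial NADPH fluorescence relative to background marked substrate behaviour.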
# [4] = molecular target: Thioredoxin reductase 1, cytoplasmic (Rattus norvegicus) (UniProt O89049); assay: qHTS Assay for Inhibitors of Mammalian Selenoprotein Thioredoxin Reductase 1 (TrxR1) (AID 488773); conditions: Potency: inhibition; also: nearly all actives have a fitted effect of over 40% in size; also: potency is read from the fitted curve at half-maximal effect
# Procedure, shortened: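 Steps: enzyme (90 nM) plus NADPH (400 uM final), 5 min at ~22 deg C; compound added, 15 min; selenite (400 uM final) added; fluorescence followed for 8 min. Concentration-response curves derived from the normalized delta values.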
# [5] = molecular target: M-phase phosphoprotein 8 (Homo sapiens) (UniProt Q99549); assay: qHTS Validation Assay for Inhibitors for MPP8 Chromodomain Interactions with Methylated Histone Tails (AID 488949); also: nearly all actives have a fitted effect of over 55% in size; also: potency is read from the fitted curve at half-maximal effect
# Procedure, shortened: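 AlphaScreen proximity signal from streptavidin donor and Ni-chelate acceptor beads (10 ug/mL each) reported binding of MPP8 to trimethyl-K9 H3(1-18) peptide, both at 50 nM. The complex formed 30 min before a 30 min compound exposure at room temperature, in PBS pH 7.4.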
# [6] = molecular target: Methanococcus maripaludis chaperonin (MmCpn) (UniProt Q6LX38); assay: High-Throughput Screening for Modulators of Cytosolic Chaperonin Activity: MmCpn Primary Screen (AID 488978);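 also: 50 nM MmCpn enzyme hydrolysing 30 µM ATP at 37 °C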
# Procedure, shortened: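 ATPase activity of 50 nM MmCpn was assayed with 30 uM ATP, 10 minutes at 37C, after a 5 min compound preincubation at room temperature. ADP production was read as HTRF emission at 590 and 665 nm.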
# [7] = molecular target: Transient receptor potential cation channel subfamily V member 1 (Homo sapiens) (UniProt Q8NER1); assay: HTS Assay for Compounds that Act as Enhancers of the Vanilloid Receptor 1 (AID 488979)
# Procedure, shortened: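 Calcium influx kinetics via Fluo-8 (480/520 nm) in TRPV1-expressing cells, 2000/well cultured overnight at 35.5C. Compound-alone read 3 min (agonist phase), followed by EC20 capsaicin challenge for 2 min (enhancer phase).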
# [8] = molecular target: Thyrotropin receptor (Homo sapiens) (UniProt P16473); assay: qHTS Assay for Antagonists of the Thyroid Stimulating Hormone Receptor (AID 488980); also: series mostly up to about 58 µM
# Procedure, shortened: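 Inhibition of cAMP raised by EC80 TSH (4 nM final) was read by HTRF, with lysate cAMP competing against cAMP-d2 for cryptate antibody after 30 min at room temperature. The cells were transfected HEK293 held in phosphodiesterase inhibitor RO 20-1724 at 70 uM.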
# [9] = molecular target: D(1A) dopamine receptor (Homo sapiens) (UniProt P21728); assay: HTS Assay for Allosteric Agonists of the Human D1 Dopamine Receptor: Primary Screen for Agonists (AID 488981); also: potency is read from the fitted curve at half-maximal effect
# Procedure, shortened: (§1)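 Calcium flux in an inducible, force-coupled HEK293 Trex D1 line (overnight at 30 C): agonist mode is the 180 s kinetic read after compound; potentiator mode is the following 180 s read after dopamine at EC20.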
# [10] = molecular target: D(1A) dopamine receptor (Homo sapiens) (UniProt P21728); assay: HTS Assay for Allosteric Agonists of the Human D1 Dopamine Receptor: Primary Screen for Potentiators (AID 488982); also: potency is read from the fitted curve at half-maximal effect
# Procedure, shortened: as §1
# [11] = molecular target: D(1A) dopamine receptor (Homo sapiens) (UniProt P21728); assay: HTS Assay for Allosteric Agonists of the Human D1 Dopamine Receptor: Primary Screen for Antagonists (AID 488983);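 also: calcium flux response to an EC80 dopamine challenge measured with no-wash dye; nearly all actives have a fitted effect of over 65% in size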; also: potency is read from the fitted curve at half-maximal effect
# Procedure, shortened: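 Tetracycline-induced HEK293 T-REx cells expressing force-coupled D1 were plated overnight at 30 C, dye-loaded for calcium, and read kinetically. Compounds were pinned in, then an EC80 dopamine challenge followed after 180 s to reveal antagonism.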
# [12] = molecular target: ATP-dependent 6-phosphofructokinase (Trypanosoma brucei brucei) (UniProt O15648); assay: qHTS Assay to Find Inhibitors of T. brucei phosphofructokinase: hit validation (AID 492961);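 also: luminescence reports ADP formed as PFK phosphorylates fructose-6-phosphate with ATP; series mostly up to about 51 µM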
# Procedure, shortened: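 Measures ADP output of PFK (1.25 nM) at 0.1 mM ATP, 0.5 mM F6P, pH 8.0 TEA buffer with 5 mM MgCl2. No-enzyme wells define full inhibition; uninhibited enzyme wells define zero.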
# [13] = Validation screen for small molecules that induce genotoxicity in human embryonic kidney (HEK293T) cells expressing luciferase-tagged ELG1 (AID 493106)
# Procedure, shortened: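 HEK293T cells expressing luciferase-tagged ELG1 were exposed to compound or DMSO vehicle for 16 hr at 37 °C, 5% CO2. Genotoxic stress raises ELG1 levels, so increased luciferase signal after ONE-Glo addition and 30 min at room temperature marks hits.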
# [14] = molecular target: ATPase family AAA domain-containing protein 5 (Homo sapiens) (UniProt Q96QE3); assay: Validation screen for small molecules that inhibit ELG1-dependent DNA repair in human embryonic kidney (HEK293T) cells expressing luciferase-tagged ELG1 (AID 493107); also: nearly all actives have a fitted effect of over 70% in size; also: potency is read from the fitted curve at half-maximal effect
# Procedure, shortened: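 HEK293T cells expressing luciferase-tagged ELG1 were co-treated with 5-fluorouridine and compound or DMSO for 16 hr at 37 °C, 5% CO2. Luciferase activity was then read with ONE-Glo after 30 min at room temperature; suppressed signal indicates blocked ELG1 function.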
# [15] = molecular target: Thyrotropin-releasing hormone receptor (Homo sapiens) (UniProt P34981); assay: qHTS for Small Molecule Agonists and Allosteric Enhancers of Human TRH Receptor: Validation Screen for Agonists (AID 493127;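 active = calcium activation more than 3 SD above the typical response in the agonist read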;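 also: intracellular calcium rise by fluo-8 fluorescence before TRH EC20 addition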); conditions: TRH receptor agonist cell assay; at 2 µM; stronger effect = higher value
# Procedure, shortened: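 TRHR-expressing cells were plated overnight in serum-containing medium, then loaded with fluo-8 calcium dye at room temperature for 30 min–1.5 h. After a 10 s baseline, compound was pin-transferred and calcium fluorescence (ex 480/em 530) read kinetically for agonist response.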
# [16] = Nrf2 qHTS screen for inhibitors: Validation (AID 493153; active = well fitted inhibition curve with a large enough effect in the main read-out, with a control signal flat, not every such curve was filed as active); conditions: Potency: luciferase luminescence; viability change: measured here: cytotoxicity max response
# Procedure, shortened: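 A549 cells carrying an ARE-driven firefly luciferase reporter, in 5% FBS OPTI-MEM, were treated with compounds in concentration-response for 18-24 h at 37°C. Viability was read by CellTiter-Fluor fluorescence, then Nrf2 activity by luciferase luminescence.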
# [17] = molecular target: Flap endonuclease 1 (Homo sapiens) (UniProt P39748); assay: qHTS Validation Assay for the Inhibitors of Human Flap endonuclease 1 (FEN1) (AID 488816); also: potency is read from the fitted curve at half-maximal effect
# Procedure, shortened: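 Readings taken at 0 and 15 min after starting the reaction with 50 nM (final) substrate supplied the signal. Compounds had first sat with 10 nM FEN1 reagent for 15 min at room temperature. Values come from Hill-equation concentration-response fits.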
# [18] = molecular target: Chromobox protein homolog 1 (Homo sapiens) (UniProt P83916); assay: qHTS Validation Assay for Inhibitors of HP1-beta Chromodomain Interactions with Methylated Histone Tails (AID 488953); also: nearly all actives have a fitted effect of over 50% in size; also: potency is read from the fitted curve at half-maximal effect
# Procedure, shortened: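 HP1-beta (50 nM) was preincubated 30 min at room temperature with biotinylated H3(1-18)K9me3 peptide (50 nM) in PBS pH 7.4, 0.01% Tween-20, then with compounds 30 min. AlphaScreen signal was read after streptavidin donor/nickel chelate acceptor beads (10 ug/mL final).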
# [19] = qHTS for Inhibitors of Cell Surface uPA Generation: Validation Assay (AID 493164);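 also: RAW 264.7 macrophage cells exposed to compound for 18 h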
# Procedure, shortened: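 RAW 264.7, 4000 cells/well, o/n plating; cpd 7-pt 1:5 dilution 2.45 nM–38.3 uM final; 18 h, 37 C/5% CO2; ATP-Lite, 5 s luminescence exposure.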
# Thioredoxin reductase 1, cytoplasmic (Rattus norvegicus), sequence (O89049 whole entry, looked up): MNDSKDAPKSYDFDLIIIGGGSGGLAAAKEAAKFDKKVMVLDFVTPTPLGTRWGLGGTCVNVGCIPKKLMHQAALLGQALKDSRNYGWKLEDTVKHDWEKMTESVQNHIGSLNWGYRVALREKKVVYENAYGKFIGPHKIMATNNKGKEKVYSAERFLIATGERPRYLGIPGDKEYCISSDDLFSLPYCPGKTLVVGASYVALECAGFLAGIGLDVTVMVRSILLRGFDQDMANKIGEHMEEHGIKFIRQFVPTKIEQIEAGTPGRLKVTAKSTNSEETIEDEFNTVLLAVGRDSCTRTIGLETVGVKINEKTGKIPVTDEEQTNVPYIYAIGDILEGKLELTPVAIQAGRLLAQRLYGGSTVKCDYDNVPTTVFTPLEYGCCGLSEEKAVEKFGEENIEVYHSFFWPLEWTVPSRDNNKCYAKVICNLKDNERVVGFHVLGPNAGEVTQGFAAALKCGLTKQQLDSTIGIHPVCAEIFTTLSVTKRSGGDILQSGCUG
# D(1A) dopamine receptor (Homo sapiens), sequence (P21728 whole entry, looked up): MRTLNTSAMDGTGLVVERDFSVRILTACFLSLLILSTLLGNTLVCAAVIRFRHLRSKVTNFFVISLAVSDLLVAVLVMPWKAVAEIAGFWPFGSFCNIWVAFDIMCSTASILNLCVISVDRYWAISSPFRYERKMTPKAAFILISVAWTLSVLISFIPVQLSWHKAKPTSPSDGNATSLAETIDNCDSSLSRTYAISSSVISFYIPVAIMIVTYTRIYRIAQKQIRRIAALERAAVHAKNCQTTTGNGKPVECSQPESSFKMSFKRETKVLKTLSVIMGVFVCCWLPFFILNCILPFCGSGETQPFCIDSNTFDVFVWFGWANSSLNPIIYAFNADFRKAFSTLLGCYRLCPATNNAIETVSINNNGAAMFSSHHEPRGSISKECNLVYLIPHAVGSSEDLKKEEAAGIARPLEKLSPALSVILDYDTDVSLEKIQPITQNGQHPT
# M-phase phosphoprotein 8 (Homo sapiens), sequence (Q99549 whole entry, looked up): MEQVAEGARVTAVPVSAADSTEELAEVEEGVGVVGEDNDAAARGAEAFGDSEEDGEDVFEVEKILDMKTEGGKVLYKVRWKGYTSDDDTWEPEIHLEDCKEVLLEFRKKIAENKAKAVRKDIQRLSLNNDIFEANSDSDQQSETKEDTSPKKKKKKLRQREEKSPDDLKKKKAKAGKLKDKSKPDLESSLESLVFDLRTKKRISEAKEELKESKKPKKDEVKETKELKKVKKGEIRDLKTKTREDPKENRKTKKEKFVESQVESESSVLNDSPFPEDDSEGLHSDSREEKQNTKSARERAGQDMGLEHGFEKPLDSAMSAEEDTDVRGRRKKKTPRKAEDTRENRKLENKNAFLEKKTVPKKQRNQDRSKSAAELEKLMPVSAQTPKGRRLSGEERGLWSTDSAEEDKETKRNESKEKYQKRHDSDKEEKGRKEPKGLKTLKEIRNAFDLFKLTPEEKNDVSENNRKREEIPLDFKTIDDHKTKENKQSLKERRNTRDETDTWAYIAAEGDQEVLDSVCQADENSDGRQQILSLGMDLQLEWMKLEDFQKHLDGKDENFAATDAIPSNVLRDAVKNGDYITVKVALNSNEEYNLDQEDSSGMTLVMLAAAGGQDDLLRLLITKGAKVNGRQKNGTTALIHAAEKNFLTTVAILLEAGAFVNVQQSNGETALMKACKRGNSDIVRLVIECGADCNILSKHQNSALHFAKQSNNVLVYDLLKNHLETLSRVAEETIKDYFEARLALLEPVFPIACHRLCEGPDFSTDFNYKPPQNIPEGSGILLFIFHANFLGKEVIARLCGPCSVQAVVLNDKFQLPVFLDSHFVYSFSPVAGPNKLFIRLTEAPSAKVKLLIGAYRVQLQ
# Methanococcus maripaludis chaperonin (MmCpn), sequence (Q6LX38 1-543): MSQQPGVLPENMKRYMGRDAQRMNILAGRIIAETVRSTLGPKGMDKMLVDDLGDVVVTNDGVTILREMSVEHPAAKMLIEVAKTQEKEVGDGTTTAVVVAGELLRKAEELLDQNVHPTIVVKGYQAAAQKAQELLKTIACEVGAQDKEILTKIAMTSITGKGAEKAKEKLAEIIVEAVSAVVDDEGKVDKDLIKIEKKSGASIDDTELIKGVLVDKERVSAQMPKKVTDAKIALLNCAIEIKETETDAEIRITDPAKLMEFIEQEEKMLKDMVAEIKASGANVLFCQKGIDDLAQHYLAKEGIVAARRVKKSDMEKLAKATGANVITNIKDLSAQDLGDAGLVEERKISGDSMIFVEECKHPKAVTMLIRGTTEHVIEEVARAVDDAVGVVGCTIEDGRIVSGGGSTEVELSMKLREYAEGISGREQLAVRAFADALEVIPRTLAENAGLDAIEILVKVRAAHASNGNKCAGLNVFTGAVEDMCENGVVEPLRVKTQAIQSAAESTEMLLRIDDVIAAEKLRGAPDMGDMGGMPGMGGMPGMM
# Thyrotropin receptor (Homo sapiens), sequence (P16473 whole entry, looked up): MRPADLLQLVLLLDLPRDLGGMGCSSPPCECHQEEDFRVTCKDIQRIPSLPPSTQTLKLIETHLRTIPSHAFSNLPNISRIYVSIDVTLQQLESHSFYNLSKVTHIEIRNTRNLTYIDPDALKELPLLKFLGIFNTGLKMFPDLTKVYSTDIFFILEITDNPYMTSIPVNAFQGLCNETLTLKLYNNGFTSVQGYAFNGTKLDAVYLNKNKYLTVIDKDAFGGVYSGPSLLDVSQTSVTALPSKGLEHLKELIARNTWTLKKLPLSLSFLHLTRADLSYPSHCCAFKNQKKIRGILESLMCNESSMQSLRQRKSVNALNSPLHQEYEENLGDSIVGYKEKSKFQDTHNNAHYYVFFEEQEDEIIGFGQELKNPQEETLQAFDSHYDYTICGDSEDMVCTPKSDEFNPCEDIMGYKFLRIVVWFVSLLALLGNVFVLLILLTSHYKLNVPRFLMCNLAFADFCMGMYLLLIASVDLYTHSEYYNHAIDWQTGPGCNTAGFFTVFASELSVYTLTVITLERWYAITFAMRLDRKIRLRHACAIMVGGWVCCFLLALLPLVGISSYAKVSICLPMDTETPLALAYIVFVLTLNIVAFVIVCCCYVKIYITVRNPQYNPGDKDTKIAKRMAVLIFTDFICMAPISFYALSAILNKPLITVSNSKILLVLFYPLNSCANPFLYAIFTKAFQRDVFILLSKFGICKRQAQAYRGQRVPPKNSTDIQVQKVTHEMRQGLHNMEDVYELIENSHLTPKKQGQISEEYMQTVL
# Transient receptor potential cation channel subfamily V member 1 (Homo sapiens), sequence (Q8NER1 whole entry, looked up): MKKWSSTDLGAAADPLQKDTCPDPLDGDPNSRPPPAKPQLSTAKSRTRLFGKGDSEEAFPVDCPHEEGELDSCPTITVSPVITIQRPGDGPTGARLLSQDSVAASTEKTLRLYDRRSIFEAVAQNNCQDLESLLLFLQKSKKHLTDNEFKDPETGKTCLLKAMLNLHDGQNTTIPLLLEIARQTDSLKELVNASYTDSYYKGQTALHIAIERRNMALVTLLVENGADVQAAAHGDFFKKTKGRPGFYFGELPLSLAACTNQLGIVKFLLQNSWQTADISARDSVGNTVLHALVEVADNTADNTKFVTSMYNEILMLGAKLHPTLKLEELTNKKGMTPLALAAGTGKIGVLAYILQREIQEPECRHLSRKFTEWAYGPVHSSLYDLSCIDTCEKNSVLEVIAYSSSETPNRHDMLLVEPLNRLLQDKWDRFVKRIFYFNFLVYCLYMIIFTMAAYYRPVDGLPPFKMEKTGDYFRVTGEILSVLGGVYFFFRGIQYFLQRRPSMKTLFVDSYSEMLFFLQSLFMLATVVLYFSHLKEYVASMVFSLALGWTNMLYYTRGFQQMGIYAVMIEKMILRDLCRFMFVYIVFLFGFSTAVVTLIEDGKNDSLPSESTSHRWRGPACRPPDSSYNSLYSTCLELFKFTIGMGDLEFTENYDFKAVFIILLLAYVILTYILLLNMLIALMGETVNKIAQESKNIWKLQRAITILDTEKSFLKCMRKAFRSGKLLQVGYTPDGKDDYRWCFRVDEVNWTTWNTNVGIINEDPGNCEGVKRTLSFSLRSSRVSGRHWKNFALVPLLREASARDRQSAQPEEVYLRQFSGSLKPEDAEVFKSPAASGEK
# Chromobox protein homolog 1 (Homo sapiens), sequence (P83916 whole entry, looked up): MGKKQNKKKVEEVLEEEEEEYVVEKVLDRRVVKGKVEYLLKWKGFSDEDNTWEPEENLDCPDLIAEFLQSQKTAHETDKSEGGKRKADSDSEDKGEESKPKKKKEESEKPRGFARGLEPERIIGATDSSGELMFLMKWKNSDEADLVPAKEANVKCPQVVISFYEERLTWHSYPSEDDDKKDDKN
# Thyrotropin-releasing hormone receptor (Homo sapiens), sequence (P34981 whole entry, looked up): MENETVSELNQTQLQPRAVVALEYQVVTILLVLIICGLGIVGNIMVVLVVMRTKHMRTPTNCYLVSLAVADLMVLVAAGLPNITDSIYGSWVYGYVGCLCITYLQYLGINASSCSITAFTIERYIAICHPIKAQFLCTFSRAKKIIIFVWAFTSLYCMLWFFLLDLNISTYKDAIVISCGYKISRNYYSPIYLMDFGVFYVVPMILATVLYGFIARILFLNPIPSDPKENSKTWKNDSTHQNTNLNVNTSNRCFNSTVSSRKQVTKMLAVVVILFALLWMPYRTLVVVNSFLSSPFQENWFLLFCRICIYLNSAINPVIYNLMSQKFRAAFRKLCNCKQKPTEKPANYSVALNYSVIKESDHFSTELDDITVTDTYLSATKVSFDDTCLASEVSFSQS
# Flap endonuclease 1 (Homo sapiens), sequence (P39748 whole entry, looked up): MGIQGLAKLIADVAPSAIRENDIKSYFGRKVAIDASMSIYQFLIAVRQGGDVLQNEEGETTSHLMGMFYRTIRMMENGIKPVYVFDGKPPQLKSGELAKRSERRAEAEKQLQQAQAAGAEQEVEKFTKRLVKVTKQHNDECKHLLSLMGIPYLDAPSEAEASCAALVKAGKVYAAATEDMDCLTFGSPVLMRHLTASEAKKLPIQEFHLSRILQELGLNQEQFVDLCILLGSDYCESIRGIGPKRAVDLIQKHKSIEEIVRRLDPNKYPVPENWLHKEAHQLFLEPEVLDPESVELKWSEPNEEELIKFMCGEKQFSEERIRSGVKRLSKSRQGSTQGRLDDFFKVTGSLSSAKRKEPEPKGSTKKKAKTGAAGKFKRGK
SMILES,Potency [1],Potency [2],outcome [3],Potency [4],Potency [5],outcome [6],outcome [7],outcome [8],Potency [9],Potency [10],Potency [11],Potency [12],Potency [13],Potency [14],activation [15],Potency [16],viability change [16],Potency [17],Potency [18],outcome [19]
Cc1sc2ccccc2c1CC1=NCCN1,inactive,inactive,inactive,inactive,inactive,inactive,inactive,inactive,inactive,inactive,10 µM (active),inactive,inactive,inactive,1.12% (inactive),inactive,-0.892%,,,
CC(N)[C@H](O)c1ccc(O)c(O)c1 (stereo partly drawn),inactive,inactive,inactive,11.9 µM (active),29.9 µM (active),inactive,inactive,,inactive,inactive,inactive,,inactive,inactive,1.12% (inactive),inactive,-3.08%,2.67 µM (active),,
Cc1c2ccncc2c(C)c2c1[nH]c1ccccc12,1.17 µM (active),1.85 µM (active),inactive,,inactive,inactive,inactive,inactive,10 µM (active),inactive,inactive,,inactive,16.4 µM (active),,,,10.6 µM (active),50.1 µM (active),inactive
c1ccc2c(c1)[I+]c1ccccc1-2,0.131 µM (active),0.147 µM (active),inactive,,inactive,inactive,inactive,inactive,inactive,inactive,inactive,,inactive,10.3 µM (active),-4.44% (inactive),,,,inactive,inactive
CCN(CCCl)Cc1ccccc1Br,inactive,inactive,inactive,,inactive,inactive,inactive,inactive,inactive,inactive,,,inactive,inactive,-8% (inactive),,,,inactive,inactive
CCN(CC)c1ncnc2c1ncn2[C@@H]1O[C@H](COP(=O)(O)OP(=O)(O)C(Br)(Br)P(=O)(O)O)[C@@H](O)[C@H]1O,inactive,inactive,,,inactive,,inactive,inactive,,,,,,,0.312% (inactive),,,,,
CC(=O)OCC1=C(C(=O)O)N2C(=O)[C@@H](NC(=O)CCC[C@@H](N)C(=O)O)[C@H]2SC1,,,inactive,inactive,inactive,inactive,,,inactive,,inactive,,inactive,,,inactive,1.57%,inactive,,inactive
N#C/C(=C/c1ccc(O)c(O)c1)C(N)=S,,,,,13.4 µM (active),inactive,,,inactive,0.517 µM (active),inactive,,,inactive,,inactive,0.144%,2.99 µM (active),12.6 µM (active),inactive
CCC(=O)O[C@@](Cc1ccccc1)(c1ccccc1)[C@@H](C)CN(C)C,,,,,,,,,,,,inactive,,,,,,,,
C=CCN1CCc2cccc3c2[C@H]1Cc1ccc(O)c(O)c1-3,,,inactive,5.97 µM (active),,inactive,,,0.794 µM (active),inactive,0.398 µM (active),,inactive,,,inactive,1.3%,inactive,44.7 µM (active),inactive

# — PubChem BioAssay (NCATS)
